Among the test systems are HCT-15 colon; HT29 colon; SNB-19 CNS; U251 CNS; PC-3 prostate; SK-MEL-5 melanoma; UACC-62 melanoma; SK-MEL-28 melanoma; LOX IMVI melanoma; SNB-75 CNS.
Assay in all cases: NCI-60 one-dose screen, 48 h (100 = growth as untreated, 0 = no growth, -100 = all killed)
What all share (details): 10 µM unless noted

These results are taken from PubChem BioAssay (NCI).

The structures appear in SMILES notation. Compounds without any hit were thinned out: in the full panel of roughly 83,000, 20% have a hit.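 Cell lines were cultured in 96-well plates, exposed to a single compound concentration, and assessed for percent growth 48 hours later.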 Values without a mark were called inactive. The source made the active and inactive calls. The calls were made as follows: active = growth percent below 10; inactive = the rest.

Turning to `O=C1/C(=C/c2ccccc2[N+](=O)[O-])Oc2ccc(O)c(O)c21`, the growth in the experiment with HCT-15 colon is 18.6%; in the experiment with HT29 colon it was 32.3%; with SNB-19 CNS, 70.3%; in the experiment on U251 CNS, 54.1%; in the experiment with PC-3 prostate, 44.5%; with SK-MEL-5 melanoma, 62%. Also, the growth was -41.1% (active) in the experiment on UACC-62 melanoma and 22.5% in the experiment with SK-MEL-28 melanoma.

For the molecule `C[N+]1=C(/C=C/c2ccc(O)c3ncccc23)C(C)(C)c2ccccc21`, the growth with HCT-15 colon was 25%; with HT29 colon, 96.9%; with SNB-19 CNS, 27.9%; with U251 CNS, 17.1%; in the experiment with PC-3 prostate it was 71.2%; in the experiment with SK-MEL-5 melanoma it was 1.13% (active). For the same molecule, the growth is 39.2% with UACC-62 melanoma, 40.4% in the experiment with LOX IMVI melanoma and 51.5% in the experiment with SK-MEL-28 melanoma.

As for `CCCCNc1nc(NN2C(=O)c3cccc4cccc(c34)C2=O)nc(-n2cnc3ccccc32)n1`, the growth with HCT-15 colon is 85.2%; in the experiment on HT29 colon, 98%; in the experiment with SNB-19 CNS it was 86.9%; in the experiment on U251 CNS it was 69.3%; in the experiment on PC-3 prostate, 77.4%; with SK-MEL-5 melanoma, 75.6%. For the same molecule, the growth was 88.3% with UACC-62 melanoma, 87.4% with LOX IMVI melanoma and 94.1% in the experiment with SK-MEL-28 melanoma.

Regarding `CN1CCN(c2ccc(-c3ccc4ncc(C#N)c(Nc5ccc(F)c(Cl)c5)c4c3)cn2)CC1`, the growth was 13.4% in the experiment with HCT-15 colon; 36.6% in the experiment with HT29 colon; 74.7% in the experiment on SNB-19 CNS; 57% with U251 CNS; 58.5% with PC-3 prostate; 82.9% with SK-MEL-5 melanoma. The growth is 68.8% with LOX IMVI melanoma and 70.3% in the experiment on SK-MEL-28 melanoma.

Turning to `CCCCCCCCCCCCCCCCCCOc1ccc(CC(=O)OCC[N+]2(C)CCCCC2)cc1`, the growth was 97.5% in the experiment on HCT-15 colon; 91.4% in the experiment on HT29 colon; 87.5% in the experiment with SNB-19 CNS; 91.9% in the experiment on U251 CNS; 92.2% in the experiment with PC-3 prostate; 100% in the experiment with SK-MEL-5 melanoma. The results for the growth with UACC-62 melanoma and in the experiment with SK-MEL-28 melanoma were 88.8% and 106%, respectively.

As for `CCCCCCn1c(-c2ccc(C(=O)O/N=C(\N)c3ccc4ccccc4c3)cc2)nc(-c2ccccc2)c1-c1ccccc1`, the growth was 49.3% in the experiment with HCT-15 colon; 74.5% in the experiment with HT29 colon; 68.9% with SNB-19 CNS; 50.2% in the experiment on U251 CNS; 51.3% with PC-3 prostate; 68.2% in the experiment with SK-MEL-5 melanoma. The growth in the experiment on LOX IMVI melanoma was -88.6% (active); with SK-MEL-28 melanoma, 72.9%.

Consider `CC(=O)CC(c1ccccc1)c1c(C)[nH]c2ccccc12` (stereo not drawn), for which the growth with HCT-15 colon is 97.5%; in the experiment on HT29 colon, 103%; in the experiment with SNB-19 CNS it was 93.2%; with U251 CNS, 105%; in the experiment with PC-3 prostate, 87.9%; in the experiment on SK-MEL-5 melanoma, 99.3%. The growth with UACC-62 melanoma is 86.7%; in the experiment with LOX IMVI melanoma, 90.5%; in the experiment on SK-MEL-28 melanoma, 102%.

`O=c1c2cc(F)ccc2sc2c(N3CCNCC3)nc3ccc(F)cc3c12`: the growth was -66.4% (active) in the experiment with HCT-15 colon; -41.2% (active) with HT29 colon; 57% in the experiment with SNB-19 CNS; -56.2% (active) with U251 CNS; 32% in the experiment with PC-3 prostate; 81.5% in the experiment on SK-MEL-5 melanoma. Further, the growth is -98.5% (active) with LOX IMVI melanoma and 27.9% in the experiment with SK-MEL-28 melanoma.

On to `CN(C)c1ccc(/C=N\Nc2cc(=O)[nH]c3ccc(Cl)cc23)cc1`, for which the growth is 99.3% with HCT-15 colon; 96% in the experiment with HT29 colon; 96.9% in the experiment with SNB-19 CNS; 99.8% with U251 CNS; 86.4% with PC-3 prostate; 98.3% with SK-MEL-5 melanoma. The growth was 82.1% in the experiment on UACC-62 melanoma, 99% in the experiment on LOX IMVI melanoma and 114% in the experiment on SK-MEL-28 melanoma.

In the case of `CCOC(=O)NCCc1ccccc1`, the growth is 118% with HCT-15 colon; 102% in the experiment with HT29 colon; 103% in the experiment on SNB-19 CNS; 108% in the experiment with U251 CNS; 101% in the experiment with PC-3 prostate; 111% in the experiment on SK-MEL-5 melanoma. Also, the growth in the experiment with UACC-62 melanoma is 88.8%; in the experiment with LOX IMVI melanoma, 93.9%; with SK-MEL-28 melanoma, 118%.

For the molecule `CCc1ccc2nc(NC(=O)Cc3csc(NC(=O)c4ccco4)n3)sc2c1`, the growth with HCT-15 colon was 95.5%; with HT29 colon, 86.5%; with SNB-19 CNS, 64.4%; with U251 CNS, 67.3%; in the experiment with PC-3 prostate, 66.1%; with SK-MEL-5 melanoma it was 81.6%. Also, the growth was 65.9% in the experiment with UACC-62 melanoma, 85.7% with LOX IMVI melanoma and 90.9% with SK-MEL-28 melanoma.

With `Cc1ccc(C(=O)N/N=C/c2cccc(Oc3ccccc3)c2)cn1`, the growth in the experiment with HCT-15 colon was 38.5%; in the experiment on HT29 colon, 20%; in the experiment on SNB-19 CNS it was 65.6%; in the experiment on U251 CNS it was 58.9%; in the experiment with PC-3 prostate it was 76.7%; with SK-MEL-5 melanoma it was 47.4%. The results for the growth with UACC-62 melanoma, in the experiment on LOX IMVI melanoma and in the experiment on SK-MEL-28 melanoma were 38.3%, 63.9% and 63.7%, respectively.

As for `COc1ccccc1/C=C1\Oc2cc(OCCN3CCC(Cc4ccccc4)CC3)ccc2C1=O`, the growth with HCT-15 colon was 52.5%; in the experiment on HT29 colon it was 31.2%; with SNB-19 CNS, 90.8%; in the experiment on U251 CNS, 78.2%; in the experiment with PC-3 prostate, 81.8%; in the experiment on SK-MEL-5 melanoma it was 90.9%. Besides, the values for the growth in the experiment with UACC-62 melanoma, in the experiment on LOX IMVI melanoma and in the experiment on SK-MEL-28 melanoma were 92.1%, 70.7% and 87.5%, respectively.

On to `c1cc(-c2nnc(SSc3ncnc4nc[nH]c34)o2)ccn1`, for which the growth with HCT-15 colon was 37.3%; in the experiment on HT29 colon it was 18.9%; in the experiment with SNB-75 CNS, 56.8%; in the experiment on PC-3 prostate it was 51%; with SK-MEL-5 melanoma, 72.1%; with LOX IMVI melanoma, 9.77% (active). Also, in the experiment on SK-MEL-28 melanoma, the growth is 76.2%.

Take `COc1ccc(-c2cnc3ccccc3n2)cc1`: the growth is 99.9% in the experiment on HCT-15 colon; 118% with HT29 colon; 93.6% in the experiment on SNB-19 CNS; 86.3% with U251 CNS; 98% with PC-3 prostate; 101% in the experiment with SK-MEL-5 melanoma. For the same molecule, the growth is 91.6% in the experiment with UACC-62 melanoma, 101% with LOX IMVI melanoma and 104% with SK-MEL-28 melanoma.
